Source: PubChem (National Center for Advancing Translational Sciences (NCATS))
Hits are enriched below; roughly 8.5% of the tested compounds scored in any of these assays.
Sfp inh: inhibitors of Bacillus subtilis Sfp phosphopantetheinyl transferase; 310,000 compounds, 3.5% hits; Q9F4F7; Potency, µM, without a hit: largest response in the series, negative = inhibition, most hits filed as inhibitors; Biochemical Sfp PPTase activity, qHTS;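 also: the enzyme is Sfp with the accession as filed and its product quenches rhodamine fluorescence; potency is read from the fitted curve at half-maximal effect; 0% = enzyme reaction without inhibitor and -100% = no enzyme wells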
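Compounds were incubated with enzyme (final 15 nM) for 15 min at room temperature before substrate addition started the reaction. Fluorescence at 525 nm excitation, 598 nm emission was recorded immediately and after 30 minutes.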
ALDH1A1 block: inhibitors of human aldehyde dehydrogenase 1A1; P00352; Purified ALDH1A1, NADH fluorescence, propionaldehyde substrate; Potency, µM (top dose mostly 75.3 µM), for the others: top-dose activity, negative = inhibition, actives largely listed as inhibitors; 220,000 compounds, 7.3% hits; AID 1030; active = well fitted inhibition curve with a large enough effect, not every such curve was filed as active; inconclusive = small, poorly fitted or top-dose-only effect, or another doubt; inactive = no such curve, though single readings can be large or run the other way;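 also: potency is read from the fitted curve at half-maximal effect; plate controls were no enzyme wells and a reference inhibitor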
NPSR antagonist: antagonists of human neuropeptide S receptor cAMP signaling; Potency, µM (top dose mostly 38.3 µM), inactives show at the top dose activity change, negative = inhibition, most hits filed as inhibitors; 220,000 compounds, 1% hits; AID 1461; CHO-NPSR cells, cAMP TR-FRET, antagonist mode; also: potency is read from the fitted curve at half-maximal effect; nearly all actives have a fitted effect of over 50% in size
Target sequence (Q6W5P4 whole entry, looked up): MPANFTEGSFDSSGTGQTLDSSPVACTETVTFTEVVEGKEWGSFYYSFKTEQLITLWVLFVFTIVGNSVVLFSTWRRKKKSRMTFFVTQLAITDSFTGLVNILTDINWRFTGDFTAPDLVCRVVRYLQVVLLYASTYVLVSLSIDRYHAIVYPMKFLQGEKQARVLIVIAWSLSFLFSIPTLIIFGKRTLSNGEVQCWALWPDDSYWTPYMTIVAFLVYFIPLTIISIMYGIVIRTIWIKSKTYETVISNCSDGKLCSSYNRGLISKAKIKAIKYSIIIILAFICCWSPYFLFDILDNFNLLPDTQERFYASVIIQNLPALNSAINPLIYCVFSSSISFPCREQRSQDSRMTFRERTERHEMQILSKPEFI
KDM4E inh: JMJD2E (human) inhibition; 230,000 compounds, 1.6% hits; JMJD2E catalytic domain, FDH-coupled NADH fluorescence (FDH is formaldehyde dehydrogenase); Potency, µM (highest dose often 57.1 µM), for inactives: at the highest dose activity change, negative = inhibition, usual class: inhibitors; AID 2147; active = well fitted inhibition curve with a large enough effect, not every such curve was filed as active; inconclusive = small, poorly fitted or top-dose-only effect, or another doubt; inactive = no such curve, though single readings can be large or run the other way;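 also: potency is read from the fitted curve at half-maximal effect; 0% = wells with enzyme and -100% = buffer wells without enzyme; nearly all actives have a fitted effect of over 50% in size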
Target sequence (B2RXH2 1-337 limits assumed): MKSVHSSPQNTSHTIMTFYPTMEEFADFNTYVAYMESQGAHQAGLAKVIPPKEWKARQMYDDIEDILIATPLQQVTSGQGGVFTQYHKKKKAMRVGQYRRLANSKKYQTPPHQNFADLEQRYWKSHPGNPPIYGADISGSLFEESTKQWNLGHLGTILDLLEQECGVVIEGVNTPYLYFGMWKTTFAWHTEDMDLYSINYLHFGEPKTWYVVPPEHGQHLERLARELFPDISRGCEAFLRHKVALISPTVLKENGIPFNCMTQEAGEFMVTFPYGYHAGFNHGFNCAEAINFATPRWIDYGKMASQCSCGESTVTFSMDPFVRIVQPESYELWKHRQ
RGS12 GoLoco inh: blocks human Gai1 binding to RGS12 GoLoco peptide, red readout; Gai1:RGS12 GoLoco peptide FP, rhodamine, 10 min; Potency, µM (series often up to 61.6 µM), inactives show at the top dose activity, negative = inhibition, most hits filed as inhibitors; 230,000 compounds, 0.44% hits; AID 880; active = well fitted inhibition curve with a large enough effect, not every such curve was filed as active; inactive = no such curve, though single readings can be large or run the other way; also: potency is read from the fitted curve at half-maximal effect; nearly all actives have a fitted effect of over 30% in size
Coupling enz: counter-screen for Giardia aldolase inhibitors: coupling enzyme system | AID 2472 | activity change, negative = inhibition, % at 58.2 µM, hits read low | 290,000 compounds, 0.67% hits | coupling enzyme system counterscreen, AmpLite Red fluorescence; in the data active = activity change below about -30%
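Counterscreen lacking aldolase: glyceraldehyde-3-phosphate coupling-enzyme reagent preincubated 10 min at RT with compound (at 57.5 uM final), then substrate/coupling system with AmpLite Red added; fluorescence read at 525/598 nm after 20 min RT.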
* hit, by the source's call; ? = inconclusive; . = not tested or not shown; [ ] = another dose, or the depositor's remark. Unless noted, calls follow the shape of the dose curve; as a rule, active = well fitted curve in the direction sought with a large enough effect; inconclusive = small, poorly fitted or top-dose-only effect, or another doubt; inactive = no such curve, though single readings can be large; an effect the other way counts as inactive or inconclusive. Unless noted, % is scaled to controls: 0 for no effect and ±100 for the full control effect.

SMILES	Sfp inh	ALDH1A1 block	NPSR antagonist	KDM4E inh	RGS12 GoLoco inh	Coupling enz
Cc1ccc(Nc2nc(C)cs2)cc1	22µM*	2%	-41%	-4%	3%	0
O=C(c1nn(Cc2ccccc2)c(=O)c2ccccc12)N1CCN(C/C=C/c2ccccc2)CC1	-6%	13µM*	?	-9%	12%	1
COCn1c(=O)c2c(nc(SC3=NCCS3)n2Cc2ccccc2C)n(COC)c1=O	-27%	2.8µM*	-19%[46.1 µM]	3%	-10%	-12
CC(=O)c1nnn(-c2ccc([N+](=O)[O-])cc2C)c1C	7%	3%	9%	5%	-2%	1
CCNC(=S)Nc1ccc(Cc2nc3ccccc3[nH]2)cc1	6%	.	.	.	.	1
O=C(NC12CC3CC(CC(C3)C1)C2)c1cc(F)c(F)c(F)c1F	-15%	.	.	.	.	0
COC(=O)[C@H](C)NC(=O)NCc1ccco1	14%	?	-6%[46.1 µM]	-6%	-7%	2
COc1ccc(OC)c(NC(=O)c2ccc(CSc3ncccn3)cc2)c1	3%	0%	26%	2%	1%	-1
Cc1ccc(SCCNC(=O)c2ccccc2)cc1	6%	?	-7%[46.1 µM]	4%	13%	.
CCc1c(C)sc(NC(=O)OC)c1C(=O)N1CCCCC1	50µM*	?	-21%[46.1 µM]	-8%	-38%	1
COc1ccc(CCC(C)NCCc2ccc(Cl)cc2Cl)cc1 (configuration not stated)	-12%	.	.	.	.	0
O=C(c1cc(-c2ccccn2)nc2c(Cl)cccc12)N1CCN(C(=O)C2CCCO2)CC1 (configuration not stated)	4%	-6%	-12%[46.1 µM]	-6%	21%	3
O=C(NC(NC(=S)Nc1cc(Cl)ccc1Cl)C(Cl)(Cl)Cl)c1ccco1 (configuration not stated)	10%	8.9µM*	?	0%	4%	0
O=C(N/N=C/c1ccc(OCc2ccccc2)cc1)c1cc[n+](Cc2ccccc2)cc1	-14%	-14%	-30%[46.1 µM]	32µM*	.	4
CCn1c(=O)c2c(nc(SCC(=O)N3CCC(C)CC3)n2C)n(C)c1=O	11%	.	.	.	.	0
CCOC(=O)c1c(-c2cccc([N+](=O)[O-])c2)csc1NC(=O)CCCOc1ccccc1OC	3%	28µM*	-29%	-4%	5%	4
COC(=O)c1sccc1NC(=O)c1c(C)c(-c2cccc(Cl)c2)nc2ccccc12	11%	-6%	-32%	?	6%	0
COc1cc(NC(=O)Nc2ccc3c(c2)OCO3)cc(OC)c1OC	7%	8%	-2%	4%	3%	4
O=c1[nH]c(Nc2ccc(F)cc2)cc2ccccc12	-27%	?	-12%[46.1 µM]	?	-20%	-34*
CCN1CCN(C2=NC(=O)/C(=C/c3ccc(C)o3)S2)CC1	16µM*	20µM*	?	?	-10%	-34*
COc1ccc(O)c(/C=N/NC(=O)c2cc(=O)[nH]c3ccccc23)c1	11%	.	16%	7.1µM*	5%	1
COc1cccc(CNCc2ccc(OC)cc2OC)c1	-14%	.	.	.	.	1
Cc1cc(C)c(NC(=S)N(CCN(C)C)Cc2cccs2)c(C)c1	-15%	-1%	-5%	-21%	-8%	-8
CCN1C(=O)c2cccc3c(S(=O)(=O)NCCCN4CCOCC4)ccc1c23	5%	?	-3%[46.1 µM]	?	5%	1
Cn1cc(Cl)c(C(=O)OCC(=O)Nc2ccc(S(N)(=O)=O)cc2)n1	12%	.	.	.	.	6
SMILES	Sfp inh	ALDH1A1 block	NPSR antagonist	KDM4E inh	RGS12 GoLoco inh	Coupling enz
COCCNc1nnc(SCC(=O)NNC(=O)c2ccccc2)s1	-16%	8%	11%	-4%	4%	2
Clc1ccc(CNc2nc(CN3CCOCC3)nc3scc(-c4ccccc4)c23)cc1	56µM*	?	-49%	1%	8%	0
CC(=O)NC1=NC(=O)/C(=C/c2cc(C)n(-c3cccc(C(=O)O)c3)c2C)S1	40µM*	-8%	-2%	?	49%	4
Cc1ccc(C2=NN=C(NC(=O)CSc3nc(C)cc(C)n3)SC2)cc1	40µM*	?	-22%[46.1 µM]	2%	-10%	1
CC(=O)COc1cc(C)cc2oc(=O)cc(-c3ccccc3)c12	1%	2.2µM*	-9%	-2%	7%	4
CCCN(CC1CC1)C(=O)CSc1nnc(-c2ccco2)n1N	-15%	32µM*	10%	-5%	5%	0
CCCCOC(=O)C(C)Sc1n[nH]c(=O)[nH]c1=O (configuration not stated)	-1%	8%	7%	0%	2%	-2
Cc1ccc(/C=c2\sc3nc(-c4ccco4)nn3c2=O)o1	25µM*	3.5µM*	4%[46.1 µM]	?	120%	1
Cc1c([N+](=O)[O-])c(C/C=N/O)nn1C	-1%	.	-2%	3%	-2%	0
COCCSc1ccccc1C(=O)NCc1ccco1	18µM*	14µM*	-22%[46.1 µM]	6%	-38%	-1
COc1cc([N+](=O)[O-])ccc1NC(=O)C[n+]1cccc(C(C)=O)c1	-12%	?	6%	-8%	32%	-2
CN(Cc1ccco1)c1nc(-c2cccnc2)nc2ccccc12	-10%	32µM*	.	.	-3%	1
CN(C)S(=O)(=O)c1ccc2c(c1)c(=O)c(C(=O)NCCCN1CCCCCC1)cn2C	-11%	15µM*	11%	-9%	9%	1
COc1cccc(NC(=O)CCN2C(=O)C3CC=CCC3C2=O)c1 (configuration not stated)	6%	.	.	.	.	.
O=C(CNS(=O)(=O)c1c(Cl)cccc1Cl)N1CCCCCC1	11%	.	.	.	.	3
C=CCn1c(P(=O)(O)c2ccccc2)nc2ccccc21	10%	15%	-1%[46.1 µM]	-1%	5.6µM*	2
Cc1ccc(S(=O)(=O)NC(C(=O)Oc2ccc3c(C(F)(F)F)cc(=O)oc3c2)c2ccccc2)cc1 (configuration not stated)	-12%	-6%	-9%[46.1 µM]	32µM*	14%	11
O=C(NCc1ccco1)/C(=C/c1ccccc1F)NC(=O)c1ccccc1	5%	.	.	.	.	1
COC(=O)C1=CN(c2cccc(Cl)c2)C=C(C(=O)OC)C1c1cccc(OC)c1	-15%	.	.	.	.	1
COc1ccc(N=C/C=C2/C=C(c3ccccc3)OC(C)(C)O2)cc1	?	1.4µM*	-38%	-9%	30%	-5
